# Source: PubChem BioAssay
# Anthrax LF prot = inhibitors of Bacillus anthracis lethal factor protease; 0.12% of 360,000 active; inhibition, % at 10 µM; AID 588501; multiplex microsphere protease cleavage assay, LF; note: plate controls were buffer without enzyme for full effect and enzyme alone for no effect
# BoNT F protease = BoNT F light chain protease inhibition | 0.22% of 360,000 active | Multiplex microsphere protease cleavage assay, flow cytometry | inhibition, % at 10 µM; in the data active = inhibition above about 35%, passing the limit was not always enough; inconclusive = no clear call, values can overlap the other calls; note: plate controls were buffer without enzyme for full effect and enzyme alone for no effect
# MazF activator = increases E. coli MazEF RNase cleavage of RNA; P0AE70; FAM/BHQ RNA-DNA oligo cleavage fluorescence, 5 h; activation, % at 20 µM; 0.32% of 350,000 active; in the data active = activation above about 50%
# Bead autofluor = compound fluorescence in toxin protease inhibitor counterscreen; compound autofluorescence counterscreen, microsphere flow cytometry; hits give high values; fluorescence intensity (concentration not given with the values); 3.1% of 360,000 active; in the data active = fluorescence intensity above about 16000; inconclusive = no clear call, values can overlap the other calls
# BoNT A protease = inhibitors of Botulinum neurotoxin A light chain protease; 0.17% of 360,000 active; inhibition, % at 10 µM; multiplex microsphere protease substrate cleavage, flow cytometry; AID 588499; note: plate controls were buffer without enzyme for full effect and enzyme alone for no effect
# The depositor's hits bear a star; ? = inconclusive; + = active, no number; ! = a repeat was not active. Only some compounds are listed: those with a hit (about 3.7% of all), similar ones and a draw of the others. Cut-off read from the data, not from the text of the source, unless noted: active = inhibition above about 30%; inconclusive = no clear call, values can overlap the other calls; inactive = below that.
SMILES,Anthrax LF prot,BoNT F protease,MazF activator,Bead autofluor,BoNT A protease
COc1ccccc1C(=O)NCCNC(=O)c1ccc(C)nc1,-2.2,1.4,-1.2,5407,1.3
Cc1cccc(-c2nnc(NC(=O)c3ccc(Cl)cc3)o2)c1,-3.3,-8.9,-5.7,16877*,-1.9
O=C(NC1CCCCCCC1)C1CCN(c2nc3ccccc3o2)CC1,-2.6,-6.4,-2.2,17616*,-4.2
Cc1ccccc1C(=O)NCCCn1ccnc1,-0.8,36.6*,3.3,3866,0.3
Cc1oc(C(C)(C)C)cc1C(=O)N1CCN(C(c2ccccc2)c2ccccc2)CC1,-17.2,?,12.6,3983,-2.2
CC(=O)NCCOC(=O)Nc1ccncc1,-16.2,9.1,3.0,20618*,6.0
CCOC(=O)C1=C(O)CCn2c1nc1ccccc12,-7.2,10.6,-7.4,19422*,9.1
O=C(NCCCC(=O)N1CCCCC1)c1ccc(Cl)cc1,1.1,0.7,5.2,?,1.2
CC1CN(C(=O)CN2C(=O)NC3(CCCCCC3)C2=O)CC(C)O1 (stereo unspecified),-2.7,-4.1,-7.6,24732*,-1.8
O=C(NCc1nc2ccccc2[nH]1)c1cccc(S(=O)(=O)N2CCOCC2)c1,0.9,-1.3,-0.5,22223*,0.4
CCN(CC)S(=O)(=O)c1cc(NC(=O)Cn2cnc3ccccc3c2=O)ccc1C,3.8,-0.4,4.3,16361*,-0.2
CCOc1ccc(C(=O)NCCc2cnc[nH]2)cc1,8.4,49.9*,10.4,3918,0.8
COc1ccc(/C=C/C(=O)c2ccc(Cl)cc2)c(OC)c1,0.2,1.3,-8.6,18548*,4.3
O=C(NCc1ccncc1)/C(=C/c1cccc([N+](=O)[O-])c1)NC(=O)c1ccccc1,5.0,38.4*,4.6,4033,4.4
COc1ncnc2sc(-c3ccccc3)cc12,-6.6,-30.2,-2.1,8513,-3.9
CC(=O)OC1(C(F)(F)F)Oc2ccccc2NC1=O (stereo unspecified),2.3,7.3,-17.0,18158*,?
Cc1cc(NC(=O)CSc2nc(-c3ccccc3Cl)nc3c2c(=O)n(C)c(=O)n3C)no1,-2.7,-14.9,112.0*,4670,-1.3
Cn1nc(C(=O)OCC(=O)Nc2ccc(S(N)(=O)=O)cc2)c2ccccc2c1=O,5.0,-4.2,3.7,4488,-0.3
CCC1CCC2(CC1)NC(=O)N(CC(=O)N1CCc3ccccc31)C2=O (stereo unspecified),1.0,5.9,-4.0,2970,0.3
COc1ccc(NC(=O)C2OC3OC(C)(C)OC3C3OC(C)(C)OC23)cc1 (stereo unspecified),-0.5,-0.6,-1.9,23845*,-0.8
Cc1ccc(S(=O)(=O)N2CCC(C(=O)N3CCC[C@H]3C(=O)NCc3ccco3)CC2)cc1,-1.7,-0.1,-15.6,16928*,-0.9
Cc1ccc(C(C)C)c(OCC(=O)N2CCN(c3ncccn3)CC2)c1,-5.8,3.2,-0.4,5704,2.6
COc1ccc(Cc2nnc(N/N=C(\C)c3ccccc3)[nH]c2=O)cc1OC,4.4,-4.7,8.5,?,-0.7
COc1ccccc1N1CCN(c2cc(N3CCCC3)nc(C)n2)CC1,-5.9,-5.2,6.1,6690,-0.4
Cn1ccnc1SCC(=O)Nc1cccc(O)c1,-3.0,0.2,-1.1,17009*,-1.9
SMILES,Anthrax LF prot,BoNT F protease,MazF activator,Bead autofluor,BoNT A protease
Cc1ccc(S(=O)(=O)ON2C(=O)c3ccccc3C2=O)c(C)c1,-2.6,12.5,1.4,9145,-0.2
CCOC(=O)C(=NCCCN1CCOCC1)NNc1cccc(C(F)(F)F)c1,-6.4,-3.9,-17.3,3379,-0.2
C=CCc1cc(Cl)ccc1OCCN1CC(C)OC(C)C1 (stereo unspecified),-3.7,-0.2,-0.3,4020,-0.3
CCCN1C(=O)C(=O)N(CC(=O)N2c3ccccc3NC(=O)CC2C)C1=O (stereo unspecified),-7.5,3.3,9.1,3242,0.7
O=[N+]([O-])c1ccc(Cl)c(/C=N/NC(=S)Nc2ccccc2)c1,-3.8,-4.3,15.9,16957*,?
CCOc1ccc(CCNC(=O)COC(=O)c2ccc[nH]c2=O)cc1OCC,3.4,-9.6,5.1,4091,-0.1
COc1cc(OC)c(OC)cc1/C=C(\C#N)C(=O)NCc1cccs1,-2.3,5.6,83.6*,5418,1.2
CCCCn1nc(NC(=O)c2cccs2)c2cc3ccccc3nc21,1.0,4.3,-2.6,21346*,3.4
O=C(Nc1nc(-c2ccccc2)cs1)c1cccc([N+](=O)[O-])c1,-3.0,-5.8,5.5,20697*,-3.1
O=C(/C=C/c1c(Cl)cccc1Cl)NCCc1ccccc1,-1.0,1.6,-0.1,20277*,1.0
Cc1ccc(NC(=S)N/N=C/c2ccc([N+](=O)[O-])s2)cc1,27.0,-2.3,12.9,2722,47.3*
Cc1ccc(C(=O)OCC(=O)N(CC(C)C)c2c(N)n(Cc3ccccc3)c(=O)[nH]c2=O)s1,-0.6,-12.7,5.9,?,-1.3
O=C1c2ccccc2C(=O)N1CCc1nc(-c2ccc(Cl)cc2)no1,-34.8,1.5,0.6,21023*,2.1
COc1cc(CC(=O)Nc2ccc(S(=O)(=O)N(C)C)cc2)cc(OC)c1OC,0.2,2.9,-4.3,23513*,-0.3
Cn1c(SCC(=O)NCc2ccccc2)nnc1-c1ccc(NC(=O)CCc2ccccc2)cc1,-3.7,-16.5,-2.1,2922,-0.8
Cc1cccc(NCc2ccc(N(C)C)cc2)n1,-6.0,1.4,-0.5,3544,-2.1
CSc1nnc([C@@H](N)Cc2ccccc2)o1,-7.5,-1.9,6.0,15553,1.0
Cc1cccc(OC(C)C(=O)N2CCCN(C)CC2)c1C (stereo unspecified),-3.7,-8.0,-3.8,4906,0.0
COc1ccc(Nc2nc3ccccc3nc2-n2nc(C)cc2C)cc1,3.5,9.8,178.1*,4546,6.5
Cc1nc(NC(=O)COC(=O)C2CC2C)c(Cl)cc1Cl (stereo unspecified),0.8,-6.8,-2.8,3657,-0.4
Cc1sc(NC(=S)NC(=O)c2ccc(C(C)(C)C)cc2)c(C#N)c1C,-1.3,-2.8,19.4,21363*,-2.1
O=C(O)C1C2C=CC(C2)C1C(=O)NCCCn1ccnc1 (stereo unspecified),-2.4,-0.1,5.5,22134*,0.3
O=C(OCc1ccc(Cl)cc1)c1cccnc1Cl,0.1,-5.4,-0.9,4840,-0.6
COc1ccccc1C(=O)NC(=O)COC(=O)c1cccc(C)c1O,1.6,7.2,5.2,5969,1.7
COc1ccc(-c2nc(SCC(=O)Nc3cccc(S(N)(=O)=O)c3)n[nH]2)cc1,-3.5,1.7,1.3,5349,1.0
O=C(Nc1nc(-c2cccnc2)cs1)c1cccc([N+](=O)[O-])c1,-0.8,-1.9,12.8,4501,-1.0
CCOC(=O)N1CCC(NC(=O)C2=CCN(S(=O)(=O)c3ccc(OC)cc3)CC2)CC1,-4.9,-1.3,-5.8,4512,-0.1
